From PubChem
An excerpt weighted towards active compounds, which were near 11% of everything screened.
G9a inh: blocks human histone lysine methyltransferase G9a; Potency, µM (doses to about 102 µM), for the others: top-dose activity, negative = inhibition, actives largely listed as inhibitors; AID 504332; 350,000 tested, 8.8% active; G9a H3K9 monomethylation, AlphaScreen, 2 h; Q96KQ7; note: % is set by controls: 0 for no effect and ±100 for the full control effect; nearly all actives have a fitted effect of over 75% in size
Target sequence (Q96KQ7 913-1193 limits assumed): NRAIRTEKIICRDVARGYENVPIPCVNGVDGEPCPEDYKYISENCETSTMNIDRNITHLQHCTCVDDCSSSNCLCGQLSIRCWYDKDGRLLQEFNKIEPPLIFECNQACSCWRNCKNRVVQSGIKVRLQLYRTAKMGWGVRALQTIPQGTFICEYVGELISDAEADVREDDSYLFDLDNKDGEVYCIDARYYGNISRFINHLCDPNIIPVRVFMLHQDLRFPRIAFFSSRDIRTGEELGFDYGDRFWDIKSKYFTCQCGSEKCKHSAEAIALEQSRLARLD
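Methyltransferase reactions run at room temperature for 2 h (20 nM enzyme, 500 nM biotin-H3K9 peptide, 20 uM SAM) after a 15 min compound preincubation; product detected by AlphaScreen beads and anti-H3K9me1 antibody.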
HP1b chromo inh: inhibitors of HP1-beta chromodomain binding to methylated histone tails. 390,000 tested, 0.56% active. AlphaScreen HP1-beta / biotin-H3K9me3 peptide binding. P83916. Potency, µM (titrated, usually from 114 µM), without a hit: at the top dose activity change, negative = inhibition, usual class: inhibitors; note: nearly all actives have a fitted effect of over 70% in size
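Compound inhibition of the preformed complex between 50 nM HP1-beta and 50 nM biotinylated H3K9me3 peptide was read by AlphaScreen. Buffer was PBS pH 7.4 with 0.01% Tween-20. Incubations ran 30 min at room temperature, with 10 ug/mL donor/acceptor beads.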
JMJD2A Tudor inh: inhibitors of human JMJD2A Tudor domain. 390,000 tested, 4.4% active. AlphaScreen JMJD2A-Tudor / H3K4me3 peptide binding. Potency, µM (titrated, usually from 114 µM), for inactives: at the top dose activity change, negative = inhibition, hits mostly inhibitors; note: % is set by controls: 0 for no effect and ±100 for the full control effect; nearly all actives have a fitted effect of over 50% in size
BAZ2B block: BAZ2B (human) inhibition; Q9UIF8; AlphaScreen BAZ2B-H3K14Ac peptide displacement; Potency, µM (highest dose often 114 µM), for inactives: at the highest dose activity change, negative = inhibition, usual class: inhibitors; 360,000 tested, 4.4% active; AID 504333; note: % is set by controls: 0 for no effect and ±100 for the full control effect; nearly all actives have a fitted effect of over 60% in size
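AlphaScreen displacement of biotin-H3(5-23)K14Ac peptide (50 nM final) from BAZ2B (50 nM final) in PBS pH 7.4, 0.01% Tween-20; complex preformed 30 min RT, then compounds (top 110 uM) 30 min RT, beads 20 min dark.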
PLK1 PBD inh: PLK1 (human) polo-box domain binding inhibition | 360,000 tested, 2.8% active | Plk1 PBD binding of FITC phosphopeptide, fluorescence polarization | P53350 | Potency, µM, inactives show max response, negative = inhibition, actives largely listed as inhibitors; note: series mostly up to about 57 µM; % is set by controls: 0 for no effect and ±100 for the full control effect; nearly all actives have a fitted effect of over 65% in size
VDR inh: inhibitors of human vitamin D receptor | P11473 | Potency, µM, for inactives: max response, negative = inhibition, actives largely listed as inhibitors | VDR-SRC2-3 peptide fluorescence polarization, 2 h | 400,000 tested, 0.93% active | AID 504847; note: % is set by controls: 0 for no effect and ±100 for the full control effect
Target sequence (P11473 whole entry, looked up): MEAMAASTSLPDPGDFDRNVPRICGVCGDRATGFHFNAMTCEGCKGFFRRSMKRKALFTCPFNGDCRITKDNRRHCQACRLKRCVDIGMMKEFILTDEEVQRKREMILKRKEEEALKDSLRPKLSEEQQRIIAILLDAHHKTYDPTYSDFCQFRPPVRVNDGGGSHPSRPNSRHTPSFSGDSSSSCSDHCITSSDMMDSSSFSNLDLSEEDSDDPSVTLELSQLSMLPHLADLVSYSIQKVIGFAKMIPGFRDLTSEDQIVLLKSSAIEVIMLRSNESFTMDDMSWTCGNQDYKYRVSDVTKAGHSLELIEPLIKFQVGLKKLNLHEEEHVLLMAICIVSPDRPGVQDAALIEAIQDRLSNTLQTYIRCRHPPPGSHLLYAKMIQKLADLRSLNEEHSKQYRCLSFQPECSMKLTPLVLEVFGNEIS
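Fluorescence polarization assay measuring small-molecule disruption of VDR binding to the coregulator peptide SRC2-3. Compounds were pin-transferred (23 nl) into the reagent mix and incubated 2 h at room temperature before reading.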
VDR inh confirm: inhibits human vitamin D receptor, primary hit validation | shares compounds with VDR inh | VDR-coactivator inhibition assay, qHTS confirmation | Potency, µM, actives largely listed as inhibitors | 840 tested, 89% active
VDR FP: blocks human VDR-coactivator binding in fluorescein assay; shares compounds with VDR inh; VDR-coactivator binding, fluorescein fluorescence polarization; Potency, µM (top dose mostly 57.1 µM), inactives show at the top dose activity change, negative = inhibition, actives largely listed as inhibitors; 840 tested, 48% active; AID 602200
VDR bla reporter: inhibits human VDR in beta-lactamase reporter cells; shares compounds with VDR inh; 840 tested, 23% active; Potency, µM (doses to about 46.1 µM), without a hit: at the highest dose activity change, negative = inhibition, most hits filed as inhibitors; AID 602202; VDR beta-lactamase reporter cells, FRET ratio; cells co-treated with VDR agonist LG190178; note: % is set by controls: 0 for no effect and ±100 for the full control effect
VDR viability: counter-screen for vitamin D receptor inhibitors: cytotoxicity. shares compounds with VDR inh. cytotoxicity counter-screen, cell viability, qHTS. Potency, µM (titrated, usually from 48.3 µM), for inactives: top-dose activity change, negative = cytotoxicity, hits mostly cytotoxic. 840 tested, 18% active;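 note: plate controls were DMSO for no effect and high-concentration cycloheximide for full effect; nearly all actives have a fitted effect of over 75% in size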
An asterisk follows results filed as active; ? = inconclusive; . = no result given; [ ] = dose if it differs, or a comment. Calls come from the whole dose curve; as a rule, active = well fitted curve in the direction sought with a large enough effect; inconclusive = small, poorly fitted or top-dose-only effect, or another doubt; inactive = no such curve, though single readings can be large; an effect the other way counts as inactive or inconclusive. Potency is the fitted concentration of half-maximal effect.

SMILES	G9a inh	HP1b chromo inh	JMJD2A Tudor inh	BAZ2B block	PLK1 PBD inh	VDR inh	VDR inh confirm	VDR FP	VDR bla reporter	VDR viability
Cc1ccc(C(=O)Oc2oc(-c3ccco3)nc2C=Nc2ccc(Cl)cc2)cc1	50µM*	18%	-8%	-4%	4.7µM*	50µM*	11*	?	-4%	1%
CCCCCC1C(=O)N2C=C(c3ccccc3)c3ccccc3N2C1=O (stereo not drawn)	.	?	56µM*	.	?	22µM*	4.7*	4µM*	26%	3%
Cc1ccc(C(C[N+](=O)[O-])Sc2ccc(N)cc2)cc1 (stereo not drawn)	40µM*	-1%	-26%	?	6.7µM*	13µM*	7.5*	?	?	?
c1ccc(CCc2nn3c(Cn4cnc5ccccc54)nnc3s2)cc1	4µM*	-33%	?	-24%	6.7µM*	?	22*	20µM*	-3%	-9%
O=c1[nH]c(/C=C/c2ccccc2Cl)c([N+](=O)[O-])c(=O)[nH]1	22%	-20%	-6%	-17%	-29%	35µM*	19*	11µM*	17%	26%
CCN(CC)c1ccc(C=Nc2ccc(N(C)C)cc2)c(O)c1	0.56µM*	?	56µM*	32µM*	67%	?	4*	303%	-28%	-9%
COc1ccc2c(c1)OC[C@H]1[C@H]2N2C(=O)CN(Cc3ccccc3)C(=O)[C@@]2(C)[C@H]1c1ccccc1	.	67%	-20%	.	-18%	4%	.	.	.	.
O=C(/C(=C/c1ccncc1)n1ccnc1)c1ccc(Cl)cc1Cl	?	18%	?	-25%	27µM*	79µM*	13*	13µM*	-20%	-7%
O=C(NC1CCCC1)c1ccc2nc(-c3ccco3)c(-c3ccco3)nc2c1	5µM*	79µM*	28µM*	?	8.4µM*	?	10*	3.2µM*	-1%	12%
COc1ccccc1N1CCN(C(=O)C(=O)c2c(C)[nH]c3ccccc23)CC1	12%	4%[57 µM]	-30%	-16%	-11%	4%	.	.	.	.
Cc1cc(C)c2sc(NC(=O)c3ccc(N4C(=O)CCC4=O)cc3)nc2c1	5%	41%	2%	-6%	3%	-16%	.	.	.	.
O=C(C[n+]1csc2ccccc21)c1cccc([N+](=O)[O-])c1	.	.	.	.	.	.	?	?	5%	22%
Cc1ccc(C=Nc2ccc(N(C)C)cc2)o1	1.3µM*	?	45µM*	.	-2%	1µM*	12*	39%	-1%	1%
CC1CCN(S(=O)(=O)c2ccc3c(c2)N(CC(=O)NCC(C)c2ccccc2)C(=O)CO3)CC1 (stereo not drawn)	-3%[59 µM]	18%	-21%	-5%	.	1%	.	.	.	.
Cc1ccc(C)c(N2CCN(CCCNC(=O)Cn3cccc3C(=O)c3ccccc3C)CC2)c1	-39%	-18%	?	-30%	16%	-3%	.	.	.	.
O=S(=O)(NCc1cccnc1)c1ccc2ccccc2c1	13%	-1%	3%	3%	-3%	-10%	.	.	.	.
CC(C)(C)C(=O)OCCNc1nc(-c2cccs2)nc2ccccc12	.	53%	-9%	.	.	10%	.	.	.	.
Cc1sc2ncnc(N/N=C/c3cccc(O)c3)c2c1C	9%	-13%	?	?	3%	8%	.	.	.	.
COc1cc(CNCc2cccnc2)ccc1OCc1ccccc1	-39%	2%	-13%	-36%	-4%	-5%	.	.	.	.
COc1ccc(/C=C/C(=O)c2ccc3c(c2)OCO3)cc1OC	12%[12.7 µM]	-12%	-29%	-5%	-5%	-14%	.	.	.	.
Cc1ccc(NS(=O)(=O)c2ccc3c(c2)CC(=O)N3)cc1C	.	21%	-33%	-11%	-14%	-12%	.	.	.	.
COc1ccc(S(=O)(=O)NCCc2sc(-c3ccccc3)nc2C)cc1F	10%[59 µM]	17%[57 µM]	-21%	0%	.	8%	.	.	.	.
O=C(CCNC(=O)OCc1ccccc1)NC1CCCCCC1	5%	43%	-17%	4%	2%	-17%	.	.	.	.
CCC(=O)Nc1cccc(C(=O)/C=C/c2cc(Br)ccc2OC)c1	-25%[59 µM]	-32%	?	?	-11%	?	8.9*	14µM*	4.6µM*	?
COc1cccc(C2C(C(=O)OCc3ccccc3)=C(C)Nc3ncnn32)c1OC (stereo not drawn)	-3%	33%	1%	9%	-16%	-2%	.	.	.	.
SMILES	G9a inh	HP1b chromo inh	JMJD2A Tudor inh	BAZ2B block	PLK1 PBD inh	VDR inh	VDR inh confirm	VDR FP	VDR bla reporter	VDR viability
CC1=C(C#N)C(=O)NC(=O)/C1=C\c1ccc(-c2cc(C)c(C)cc2[N+](=O)[O-])o1	10µM*	?	56µM*	45µM*	4.7µM*	25µM*	10*	8.9µM*	-7%	8%
CC(=O)Nc1sc(N/N=C\c2ccccc2F)nc1-c1cccs1	10µM*	?	?	-4%	-12%	50µM*	2.4*	2.2µM*	29%	?
Cc1ccc(C)c(SCC(=O)Nc2cccnc2Cl)c1	26%	63%	15%	7%	-18%	-18%	.	.	.	.
COC(=O)[C@H](COC(C)(C)C)NC(=O)O[C@H]1C(=O)c2ccc(OC)cc2O[C@@H]1c1ccc2c(c1)OCO2	.	.	.	.	.	9%	.	.	.	.
CC(=O)N1CCC2(CC1)CCN(c1ccc(-c3ccccc3)cc1)CC2	-1%[12.7 µM]	.	.	.	.	-9%	.	.	.	.
CCS(=O)(=O)c1oc(-c2ccc(F)cc2)nc1S(=O)(=O)c1ccccc1	?	72%	-2%	-2%	.	20µM*	4.5*	4µM*	5.8µM*	9.5µM*
COc1ccc(/C=C2\SC(=O)NC2=S)cc1OC	6.3µM*	?	79µM*	40µM*	27µM*	10µM*	3*	24%	21%	-12%
Fc1ccc(N=C2NN=C(c3cc(F)ccc3F)CS2)cc1	-11%[59 µM]	-21%	-28%	?	?	32µM*	?	?	4%	?
